Data taken from PubChem BioAssay (Tox21).
Results filed as inconclusive are left out. Activity calls are given as the source filed them. Unless noted, calls follow the shape of the dose curve; as a rule, active = well fitted curve in the direction sought with a large enough effect in the repeat runs; inconclusive = weak or mixed curves; inactive = no such curve, though single readings can be large; an effect the other way counts as inactive or inconclusive.

Assays:
[1] = molecular target: Thyrotropin receptor (Homo sapiens) (UniProt P16473); assay: qHTS assay to identify small molecule agonists of the thyroid stimulating hormone receptor (TSHR) signaling pathway (AID 1224843; calls by dose curve; also: nearly all actives have a fitted effect of over 45% in size)
How it was run: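 HEK293 cells stably bearing the thyrotropin receptor were plated at 800 cells/well and challenged with compound (30 min, RT). Accumulated cAMP was quantified via cAMP-d2 competing for cryptate-tagged antibody.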

[2] = qHTS assay to identify small molecule agonists of H2AX (AID 1224845; active = well fitted activation curve with a large enough effect in the signal ratio in the repeat runs, not every such curve was filed as active; the % refers to the signal ratio)
How it was run: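 Phospho-H2AX Ser139 measured by HTRF (ex 320 nm; em 665 and 620 nm) after 24 hr antibody incubation. Compounds, 15 concentrations, 0.76% DMSO, were applied to CHO-K1 cells for 3hr at 37C before lysis.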

[3] = qHTS assay to identify small molecule agonists of the hypoxia (HIF-1) signaling pathway (AID 1224846; active = well fitted activation curve with a large enough effect in the signal ratio in the repeat runs, not every such curve was filed as active; the % refers to the signal ratio)
How it was run: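 Hypoxia-pathway activation was scored as increased beta-lactamase from an HRE-controlled reporter in ME-180 cells; plated at 2,000 cells per well with 0.5% dialyzed FBS, they were exposed 17 hrs to compounds and then given CCF4-AM.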

[4] = qHTS assay to identify small molecule agonists of H2AX - cell viability counter screen (AID 1224847; calls by dose curve; also: top concentration of the series differs between compounds; nearly all actives have a fitted effect of over 30% in size)
How it was run: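 Cytotoxicity counter screen in wild-type CHO-K1 cells: a 3 hr compound treatment at 37C across 15 concentrations, followed by CellTiter-Glo luminescence to gauge viable cells.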

[5] = qHTS assay to identify small molecule agonists of the estrogen related receptor (ERR) signaling pathway from Tox21 library (AID 1224849; calls by dose curve; also: nearly all actives have a fitted effect of over 15% in size); settings: ERR reporter cell line, ONE-Glo luciferase, 18 h; at 92.4 µM (top of the series) unless noted
How it was run: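 Six hours post-seeding at 37 C/5% CO2, ERR cells receive DMSO-solubilised compounds; after 18 h at 37 C, ONE-Glo reagent is applied and luminescence recorded.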

[6] = qHTS RealTime-Glo MT Cell Viability Assay in HepG2 cells - 24 hour (AID 1224867); also: nearly all actives have a fitted effect of over 50% in size
How it was run: (§1)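 HepG2 cells were seeded at 600 cells/well together with NanoLuc luciferase and a cell-permeant prosubstrate, preincubated 5 h at 37 C/5% CO2, then pin-dosed with compounds in DMSO. Nonlytic luminescence from viable cells was read at each time point.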

[7] = qHTS RealTime-Glo MT Cell Viability Assay in HEK293 cells - 32 hour (AID 1224868); also: nearly all actives have a fitted effect of over 50% in size; also: potency is read from the fitted curve at half-maximal effect
How it was run: (§2)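 HEK293 cells were seeded at 600 cells/well together with NanoLuc luciferase and cell-permeant prosubstrate, preincubated 5 h at 37 C/5% CO2, then given compound in DMSO by pintool. Luminescence from viable-cell prosubstrate reduction was read repeatedly over 40 h.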

[8] = A CellTox Green Cytotoxicity Assay to monitor cytotoxicity in HEK293 cells - 0 hour (AID 1224869); also: nearly all actives have a fitted effect of over 50% in size
How it was run: (§3)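 Seeding of HEK293 cells together with cytotoxicity dye preceded a 5 h incubation at 37 C/5% CO2. Test compounds in DMSO were then added and fluorescence monitored across 40 h.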

[9] = qHTS RealTime-Glo MT Cell Viability Assay in HepG2 cells - 40 hour (AID 1224870); also: nearly all actives have a fitted effect of over 50% in size
How it was run: (§4)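 Real-time viability: cells seeded at 600 per well together with NanoLuc and cell-permeant prosubstrate, compounds added after 5 h incubation. Luminescence tracked at 0, 8, 16, 24, 32 and 40 h of exposure.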

[10] = A CellTox Green Cytotoxicity Assay to monitor cytotoxicity in HEK293 cells - 40 hour (AID 1224871); also: nearly all actives have a fitted effect of over 45% in size; also: potency is read from the fitted curve at half-maximal effect
How it was run: as §3

[11] = qHTS RealTime-Glo MT Cell Viability Assay in HEK293 cells - 16 hour (AID 1224872); also: nearly all actives have a fitted effect of over 50% in size; also: potency is read from the fitted curve at half-maximal effect
How it was run: as §2

[12] = qHTS RealTime-Glo MT Cell Viability Assay in HepG2 cells - 8 hour (AID 1224873); also: nearly all actives have a fitted effect of over 55% in size
How it was run: as §4

[13] = qHTS RealTime-Glo MT Cell Viability Assay in HEK293 cells - 40 hour (AID 1224874); settings: RealTime-Glo luminescence; max response: stronger effect = lower value; also: nearly all actives have a fitted effect of over 50% in size; also: potency is read from the fitted curve at half-maximal effect
How it was run: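 Tox21 screen in HEK293 using RealTime-Glo MT chemistry, with cells and reagent co-dispensed. Luminescence proportional to viable cell number was captured at intervals during 40 h compound exposure at 37 C.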

[14] = A CellTox Green Cytotoxicity Assay to monitor cytotoxicity in HEK293 cells - 24 hour (AID 1224875); also: nearly all actives have a fitted effect of over 45% in size
How it was run: as §3

[15] = A CellTox Green Cytotoxicity Assay to monitor cytotoxicity in HepG2 cells - 16 hour (AID 1224876); also: nearly all actives have a fitted effect of over 45% in size; also: potency is read from the fitted curve at half-maximal effect
How it was run: (§5)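 Nonlytic assay: viable cells exclude the dye, so fluorescence scales with cell death. HepG2 at 600 cells/well, compounds added after 5 h, signal read across 40 h.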

[16] = qHTS RealTime-Glo MT Cell Viability Assay in HepG2 cells - 32 hour (AID 1224877); also: nearly all actives have a fitted effect of over 55% in size
How it was run: as §1

[17] = A CellTox Green Cytotoxicity Assay to monitor cytotoxicity in HepG2 cells - 24 hour (AID 1224878); also: nearly all actives have a fitted effect of over 45% in size; also: potency is read from the fitted curve at half-maximal effect
How it was run: as §5

[18] = A CellTox Green Cytotoxicity Assay to monitor cytotoxicity in HepG2 cells - 40 hour (AID 1224879); also: nearly all actives have a fitted effect of over 40% in size; also: potency is read from the fitted curve at half-maximal effect
How it was run: as §5

[19] = qHTS assay to identify small molecule agonists of the hypoxia (HIF-1) signaling pathway - cell viability counter screen (AID 1224844; calls by dose curve; also: nearly all actives have a fitted effect of over 50% in size; also: potency is read from the fitted curve at half-maximal effect)
How it was run: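 Multiplexed with the HRE beta-lactamase assay, this viability read used CellTiter-Glo luminescence (30 min, RT) on HRE-bla ME-180 cells treated 17 hrs with compounds in 0.5% dialyzed FBS medium.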

[20] = qHTS assay to identify small molecule antagonists of the estrogen related receptor (ERR) signaling pathway from Tox21 library (AID 1224848); also: nearly all actives have a fitted effect of over 50% in size
How it was run: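 Reading was by luminescence 30 min after ONE-Glo addition. Before that, ERR cells at 2,000 per well had rested 6 h at 37 C/5% CO2 and then received pin-tooled compounds in DMSO for 18 h at 37 C.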
% is scaled to controls: 0 for no effect and ±100 for the full control effect.

Chain of Thyrotropin receptor (Homo sapiens) (P16473 whole entry, looked up): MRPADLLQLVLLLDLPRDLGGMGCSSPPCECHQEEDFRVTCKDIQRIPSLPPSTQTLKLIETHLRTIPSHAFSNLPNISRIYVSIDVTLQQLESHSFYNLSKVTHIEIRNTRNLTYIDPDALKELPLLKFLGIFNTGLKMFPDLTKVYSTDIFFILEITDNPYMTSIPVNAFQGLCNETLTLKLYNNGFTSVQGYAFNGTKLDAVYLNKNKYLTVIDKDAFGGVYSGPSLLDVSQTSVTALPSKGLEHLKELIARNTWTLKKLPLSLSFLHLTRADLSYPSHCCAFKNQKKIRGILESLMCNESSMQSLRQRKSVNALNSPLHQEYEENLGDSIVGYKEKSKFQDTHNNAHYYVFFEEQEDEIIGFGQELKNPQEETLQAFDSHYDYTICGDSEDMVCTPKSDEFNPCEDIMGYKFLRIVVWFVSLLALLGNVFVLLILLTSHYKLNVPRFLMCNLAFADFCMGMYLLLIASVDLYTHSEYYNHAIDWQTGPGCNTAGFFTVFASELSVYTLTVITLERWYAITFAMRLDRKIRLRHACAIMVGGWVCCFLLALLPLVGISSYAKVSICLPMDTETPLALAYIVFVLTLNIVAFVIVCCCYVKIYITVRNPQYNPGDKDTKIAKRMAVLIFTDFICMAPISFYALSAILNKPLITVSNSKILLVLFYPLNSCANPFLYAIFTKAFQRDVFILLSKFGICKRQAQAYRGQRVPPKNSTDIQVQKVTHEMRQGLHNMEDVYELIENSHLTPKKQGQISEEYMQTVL

CC[C@H]1OC(=O)[C@H](C)[C@@H](O[C@H]2C[C@@](C)(OC)[C@@H](O)[C@H](C)O2)[C@H](C)[C@@H](O[C@@H]2O[C@H](C)C[C@H](N(C)C)[C@H]2O)[C@](C)(O)C[C@@H](C)/C(=N\OCOCCOC)[C@H](C)[C@@H](O)[C@]1(C)O
inactive: Potency [1] | Potency [2] | outcome [3] | Potency [4] | activity change, positive = activation [5] -14.4% [at 42.5 µM] | Potency [6] | Potency [7] | Potency [8] | Potency [9] | Potency [10] | Potency [11] | Potency [12] | max response [13] -15% | Potency [14] | Potency [15] | Potency [16] | Potency [17] | Potency [18]

CCCCOC(=O)CCCCC(=O)OCCCC
inactive: Potency [19] | Potency [2] | outcome [3] | Potency [4] | Potency [20] | activity change, positive = activation [5] -0.363% | Potency [6] | Potency [7] | Potency [10] | Potency [11] | Potency [12] | max response [13] 0.321% | Potency [16] | Potency [17] | Potency [18]

O=C(/C=C/c1ccc([N+](=O)[O-])cc1)c1ccccc1
active: Potency [19] 24.6 µM | Potency [7] 24.6 µM | Potency [10] 17.4 µM | Potency [11] 24.6 µM | Potency [13] 24.6 µM | Potency [15] 21.9 µM | Potency [17] 21.9 µM | Potency [18] 21.9 µM
inactive: Potency [1] | Potency [4] | Potency [12]

COc1cc(OC)c2ccc(=O)oc2c1
inactive: Potency [1] | Potency [19] | Potency [4] | Potency [6] | Potency [7] | Potency [8] | Potency [9] | Potency [10] | Potency [11] | Potency [12] | max response [13] -23.1% | Potency [14] | Potency [16] | Potency [17] | Potency [18]

CC(=O)OCCC(C)CC(C)(C)C (stereo unspecified)
inactive: Potency [1] | Potency [19] | Potency [4] | Potency [20] | activity change, positive = activation [5] 4.15% | Potency [6] | Potency [9] | Potency [11] | Potency [12] | Potency [14] | Potency [15] | Potency [16] | Potency [18]

CCN(CC)C(=O)/C(C#N)=C/c1cc(O)c(O)c([N+](=O)[O-])c1
inactive: Potency [1] | Potency [19] | Potency [4] | Potency [6] | Potency [8] | Potency [10] | Potency [11] | Potency [12] | max response [13] 29.1% | Potency [14] | Potency [15] | Potency [16] | Potency [17] | Potency [18]

CCCCCCOC(=O)CCCCC
inactive: Potency [1] | Potency [19] | Potency [4] | Potency [6] | Potency [7] | Potency [8] | Potency [9] | Potency [10] | Potency [11] | Potency [12] | max response [13] 0.369% | Potency [14] | Potency [15] | Potency [16] | Potency [17]

CC(C)Cc1ccc(CC(=O)O)cc1
active: Potency [17] 19 µM | Potency [18] 21.3 µM
inactive: Potency [19] | Potency [2] | outcome [3] | Potency [4] | Potency [20] | activity change, positive = activation [5] -10.3% [at 42.5 µM] | Potency [6] | Potency [7] | Potency [9] | Potency [11] | Potency [12] | max response [13] 4.43% | Potency [16]
